Source: PubChem
Hck-Nef inh: human Hck-Nef kinase inhibition. P08631. Recombinant Hck-YEEI plus Nef, Z-Lyte FRET kinase assay. inhibition, % at 20 µM. hit rate 0.68% among 220,000. AID 463187;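 active = Hck-Nef kinase inhibition above about 50%, limit read from the data; inactive = inhibition below that limit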;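 note: 0% = DMSO with Hck plus Nef and 100% = Hck alone without Nef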
p97 inhibitor: human p97 ATPase inhibition; P55072; recombinant p97 ATPase, Kinase-Glo ATP luminescence, 3 h; inhibition, % at 8 µM; hit rate 0.42% among 220,000; in the data active = inhibition above about 15%;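 note: 0% = DMSO vehicle and 100% = wells lacking enzyme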
Target sequence (P55072 whole entry, looked up): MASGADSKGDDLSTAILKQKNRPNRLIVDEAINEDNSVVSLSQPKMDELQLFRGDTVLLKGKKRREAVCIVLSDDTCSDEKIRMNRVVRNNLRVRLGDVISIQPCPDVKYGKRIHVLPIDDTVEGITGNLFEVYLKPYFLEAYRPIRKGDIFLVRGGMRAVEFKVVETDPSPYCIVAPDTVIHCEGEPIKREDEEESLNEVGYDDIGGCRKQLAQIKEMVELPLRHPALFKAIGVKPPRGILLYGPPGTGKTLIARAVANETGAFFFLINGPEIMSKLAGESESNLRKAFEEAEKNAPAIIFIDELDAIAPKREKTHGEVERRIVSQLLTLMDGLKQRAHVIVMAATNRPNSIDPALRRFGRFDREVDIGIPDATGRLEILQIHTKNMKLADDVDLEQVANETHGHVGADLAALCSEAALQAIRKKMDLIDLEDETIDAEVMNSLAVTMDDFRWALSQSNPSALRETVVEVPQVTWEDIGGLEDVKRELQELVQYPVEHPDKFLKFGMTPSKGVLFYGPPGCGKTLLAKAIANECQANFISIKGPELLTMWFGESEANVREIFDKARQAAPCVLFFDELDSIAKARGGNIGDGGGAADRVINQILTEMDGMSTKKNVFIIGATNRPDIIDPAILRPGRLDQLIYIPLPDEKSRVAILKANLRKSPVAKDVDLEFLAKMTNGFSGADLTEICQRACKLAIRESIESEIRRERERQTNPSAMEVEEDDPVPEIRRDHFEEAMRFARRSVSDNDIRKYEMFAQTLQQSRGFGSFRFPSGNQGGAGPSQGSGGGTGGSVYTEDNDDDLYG
Arbovirus anti: arbovirus infection inhibition; inhibition, % at 10 µM; hit rate 0.37% among 200,000; arbovirus infection cell-based antiviral screen; in the data active = inhibition above about 30%
EP2 mod: modulators of human EP2 prostaglandin E2 receptor; EP2-expressing cells, cAMP HTRF FRET, PGE2 co-stimulation; induction, % at 25 µM; P43116; hit rate 0.83% among 260,000;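 active = compounds whose cAMP rise, as percent of the full-agonist control response, exceeds 60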;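 note: rat C6 glioma line stably carrying human EP2 under a CMV promoter; the protocol text gives 20 µM as final concentration; 100% = response of wells given 1 µM PGE2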
PGE2 EP2 inh: EP2 receptor (human) inhibition | P43116 | C6 glioma cells expressing human EP2, cAMP TR-FRET; cells stimulated with saturating PGE2 | inhibition, % at 25 µM | hit rate 0.52% among 260,000;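 active = percent inhibition above 40 after rounding to a whole number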;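 note: rat C6 glioma host cells with rolipram phosphodiesterase inhibitor present; the protocol text gives 20 µM as final concentration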
EP2 cAMP induct: human EP2 receptor cAMP induction, negative in counter-screens; shares compounds with EP2 mod; C6 glioma EP2 cells, cAMP HTRF induction; plus low (about EC15) PGE2 agonist; calls only at 20 µM (by protocol); hit rate 47% among 1,300; AID 1080;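 active = cAMP induction above 50% in the main assay while under 30% in all four parallel counter assays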;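 note: rat C6 glioma cells stably expressing human EP2 receptor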
* marks the source's active call; other numbers are inactive results. This is a sample that favours compounds with a hit; in the whole collection about 2.4% have one here.

Screening O=S(=O)(Nc1ccccc1N1CCCCC1)c1ccc(Cl)s1 returned Hck-Nef inh -14.3, p97 inhibitor -3.2, Arbovirus anti 8.9, EP2 mod 68.8*, PGE2 EP2 inh 5.5 and EP2 cAMP induct inactive.
`COc1cc(OC)cc(-c2cc3nc(C)c(C)c(NCCN(C)C)n3n2)c1` gave EP2 mod -67.0 and PGE2 EP2 inh 12.5.
For CCOC(=O)c1c(NC(=O)Cc2cccs2)sc(C)c1C the results were Hck-Nef inh 5.1, p97 inhibitor 0.7, Arbovirus anti 1.1, EP2 mod 62.2*, PGE2 EP2 inh 10.9 and EP2 cAMP induct inactive.
Screening COc1ccc(/C=C2\SC(=S)N(NC(=O)Cc3ccccc3)C2=O)cc1OC returned EP2 mod -18.2 and PGE2 EP2 inh 5.5.
CC(C)NC(=O)c1ccccc1NC(=O)C(C)Oc1ccccc1 (stereo unspecified) was read as Hck-Nef inh 24.0, p97 inhibitor 0.7, Arbovirus anti 0.7, EP2 mod -5.5 and PGE2 EP2 inh 6.4.
O=C(O)c1c[nH]c(=S)[nH]1 was read as EP2 mod 22.1 and PGE2 EP2 inh 17.0.
Screening CCOC1(OCC)C(c2ccc(N)cc2)C(C#N)(C#N)C1(OCC)OCC (stereo unspecified) returned Hck-Nef inh 2.0, p97 inhibitor 1.6, Arbovirus anti 29.4, EP2 mod 76.2*, PGE2 EP2 inh 6.5 and EP2 cAMP induct active.
Screening CCOC(=O)C1CCN(c2c(-c3ccccc3)c3cc(Cl)ccc3[nH]c2=O)CC1 returned Hck-Nef inh 0.2, p97 inhibitor 0.9, Arbovirus anti 6.0, EP2 mod 79.5*, PGE2 EP2 inh 16.0 and EP2 cAMP induct inactive.
`C=CCn1ncc(CN(Cc2cccnc2)C2CC(C)(C)NC(C)(C)C2)c1C` gave EP2 mod -8.9 and PGE2 EP2 inh 6.8.
For O=C(CSc1nc2ccccc2o1)Nc1cc(C(F)(F)F)ccc1N1CCOCC1 the results were Hck-Nef inh 6.0, p97 inhibitor 3.5, Arbovirus anti 5.0, EP2 mod 80.1*, PGE2 EP2 inh 17.0 and EP2 cAMP induct active.
`COc1cccc(OCC(=O)Nc2ccccc2-c2ccccc2)c1` gave Hck-Nef inh 20.2, p97 inhibitor -1.3, Arbovirus anti -15.1, EP2 mod 70.4*, PGE2 EP2 inh 12.7 and EP2 cAMP induct active.
Cc1[nH]n2c(=O)c3c(nc2c1-c1ccc(F)cc1)CCC3 was read as EP2 mod 4.7.
For Cc1nc2c(c(=O)[nH]1)CCN(C(=O)C1(c3ccc(Cl)cc3)CCCC1)C2 the results were EP2 mod 0.8 and PGE2 EP2 inh 4.7.
Cc1ncccc1-c1cc2cccnc2n1CCCNC(=O)C1CC1C (stereo unspecified) was read as EP2 mod 7.8 and PGE2 EP2 inh 5.9.
`Cc1sc(NC(=O)CN2CCOCC2)c(C(=O)c2ccccc2)c1C` gave Hck-Nef inh 0.9, p97 inhibitor -0.7, Arbovirus anti -4.5, EP2 mod 69.0*, PGE2 EP2 inh 0.6 and EP2 cAMP induct inactive.
For N/C(CSc1nc(-c2ccccc2)c(-c2ccccc2)o1)=N\O the results were Hck-Nef inh 0.2, p97 inhibitor -1.2, Arbovirus anti -22.5, EP2 mod 66.8*, PGE2 EP2 inh 7.2 and EP2 cAMP induct active.
`CCC(C)N1CCN(C(=O)c2ccc(OC)c(OC)c2)CC1` (stereo unspecified) gave EP2 mod 16.9 and PGE2 EP2 inh 2.8.
For CC1=C[N+](=O)c2ccccc2[N+]1=O the results were EP2 mod 106.9*, PGE2 EP2 inh 9.9 and EP2 cAMP induct inactive.
For COc1ccccc1NS(=O)(=O)c1ccc(N/N=C/c2ccccc2OCC(=O)O)c([N+](=O)[O-])c1 the results were Hck-Nef inh 32.7, p97 inhibitor -1.2, Arbovirus anti 8.9, EP2 mod -111.0 and PGE2 EP2 inh 22.4.
Screening O=C(Nc1ncccn1)c1c(O)c2cccc3c2n(c1=O)CC3 returned EP2 mod 12.2 and PGE2 EP2 inh 8.3.
Screening COc1cc(NS(=O)(=O)c2ccc(C)cc2)c2ncccc2c1 returned Hck-Nef inh -1.2, p97 inhibitor 2.1, Arbovirus anti -37.5, EP2 mod 29.7 and PGE2 EP2 inh 4.8.
Screening Cc1ccc(CC(=O)Nc2nnc(C(C)(C)C)s2)cc1 returned EP2 mod 9.6 and PGE2 EP2 inh 12.1.
`Cc1cccc(Oc2sc(C(=O)c3ccccc3)c(N)c2C#N)c1` gave Hck-Nef inh 1.2, p97 inhibitor -1.8, Arbovirus anti -4.5, EP2 mod 72.0*, PGE2 EP2 inh 7.7 and EP2 cAMP induct inactive.
For COc1ccc(-c2nc3c(c(=O)[nH]c(=O)n3Cc3ccccc3)n2C)cc1 the results were Hck-Nef inh 2.3, p97 inhibitor 4.8, Arbovirus anti -3.6, EP2 mod 51.9 and PGE2 EP2 inh 9.1.
`Cc1cc(F)ccc1NC(=O)CSc1nc(-c2ccco2)cc(C(F)(F)F)n1` gave EP2 mod -89.0 and PGE2 EP2 inh 14.0.
Screening CCOC(=O)c1c(-c2cccs2)csc1NC(=O)CN1CCOCC1 returned Hck-Nef inh -0.6, p97 inhibitor -5.7, Arbovirus anti -1.0, EP2 mod 69.0*, PGE2 EP2 inh 11.3 and EP2 cAMP induct inactive.
CC1=NN(c2ccc(S(=O)(=O)O)cc2)C(=O)/C1=C\c1ccc(Cl)cc1 was read as EP2 mod 50.4, PGE2 EP2 inh 42.8* and EP2 cAMP induct inactive.
CCOc1cc(-c2noc(-c3ccncc3)n2)cc(Br)c1OC was read as Hck-Nef inh 1.1, p97 inhibitor 2.9, Arbovirus anti -6.9, EP2 mod 50.5, PGE2 EP2 inh 5.5 and EP2 cAMP induct active.
Screening COc1cc(C2C3=C(CCCC3=O)Nc3ccc4ncccc4c32)ccc1O (stereo unspecified) returned Hck-Nef inh -14.6, p97 inhibitor 5.3, Arbovirus anti -6.9, EP2 mod 8.9 and PGE2 EP2 inh 9.3.
For CN1CCCC1c1cccnc1 (stereo unspecified) the results were PGE2 EP2 inh 18.1.
`O=C(Nc1ccccc1)C1(c2ccccc2)CC1(Cl)Cl` (stereo unspecified) gave Hck-Nef inh -4.6, p97 inhibitor 3.4, Arbovirus anti 3.5, EP2 mod 19.2 and PGE2 EP2 inh 6.8.
CCC(=O)Oc1ccc2c(C)cc(=O)oc2c1C(=O)c1ccccc1 was read as Hck-Nef inh 2.5, p97 inhibitor 2.9, Arbovirus anti -0.5, EP2 mod 69.2*, PGE2 EP2 inh 2.0 and EP2 cAMP induct inactive.
`CCCc1ccc(C(=O)O)o1` gave EP2 mod -23.6 and PGE2 EP2 inh 12.3.
For CCN(CCO)c1ncnc2c1sc1nc(C(C)C)c3c(c12)CC(C)(C)OC3 the results were Hck-Nef inh -0.2, p97 inhibitor -0.2, Arbovirus anti -3.4, EP2 mod 79.4*, PGE2 EP2 inh 15.1 and EP2 cAMP induct inactive.
